Measurements published in PubChem BioAssay (NCI).
Values joined by “and” are separate entries in the source; they are usually repeats but may differ in a detail not shown here. Identical values can stand only once. About 83,000 compounds went through this panel and 20% of them were active in at least one assay; those are over-represented in the sample as a whole.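 Cells were grown in 96-well plates and exposed to the test compound at a single concentration for 48 hours; results are reported as percent growth, with values below 10 considered active.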 Active and inactive are the calls of the source.

Columns and labels:
Assay in all cases: NCI-60 one-dose screen, 48 h (100 = growth as untreated, 0 = no growth, -100 = all killed)
Conditions in all cases: 10 µM unless noted
NCI-H23 lung = tested on: NCI-H23 lung
NCI-H226 lung = tested on: NCI-H226 lung
NCI-H322M lung = tested on: NCI-H322M lung
HOP-62 NSCLC = tested on: HOP-62 NSCLC
NCI-H460 lung = tested on: NCI-H460 lung
HOP-92 NSCLC = tested on: HOP-92 NSCLC
NCI-H522 lung = tested on: NCI-H522 lung
A549/ATCC NSCLC = tested on: A549/ATCC NSCLC
786-0 renal = tested on: 786-0 renal
COLO 205 colon = tested on: COLO 205 colon
DU-145 prostate = tested on: DU-145 prostate
K-562 leukemia = tested on: K-562 leukemia
MALME-3M melanoma = tested on: MALME-3M melanoma
MDA-MB-231 breast = tested on: MDA-MB-231 breast
RXF 393 renal = tested on: RXF 393 renal
SF-268 CNS = tested on: SF-268 CNS
SF-295 CNS = tested on: SF-295 CNS
SF-539 CNS = tested on: SF-539 CNS
UACC-257 melanoma = tested on: UACC-257 melanoma
M14 melanoma = tested on: M14 melanoma

Row | SMILES | growth (NCI-H23 lung) | growth (NCI-H226 lung) | growth (NCI-H322M lung) | growth (HOP-62 NSCLC) | growth (NCI-H460 lung) | growth (HOP-92 NSCLC) | growth (NCI-H522 lung) | growth (A549/ATCC NSCLC) | growth (786-0 renal) | growth (COLO 205 colon) | growth (DU-145 prostate) | growth (K-562 leukemia) | growth (MALME-3M melanoma) | growth (MDA-MB-231 breast) | growth (RXF 393 renal) | growth (SF-268 CNS) | growth (SF-295 CNS) | growth (SF-539 CNS) | growth (UACC-257 melanoma) | growth (M14 melanoma)
1 | [Cu+].[NH-][C@H]1C[N-]C(=O)[C@H]([C@H]2CCN=C(N)N2)[N-]C(=O)/C(=C\NC(N)=O)[N-]C(=O)[C@H](CNC(=O)C[C@@H](N)CCCN)[N-]C(=O)[C@H](CO)[N-]C1=O | 105% (inactive) | 105% (inactive) | 106% (inactive) | 94.8% (inactive) | 98.4% (inactive) | -8.71% (active) | 85.6% (inactive) | 99.3% (inactive) | 102% (inactive) | 111% (inactive) | 112% (inactive) | 101% (inactive) | 101% (inactive) | 101% (inactive) | 105% (inactive) | 107% (inactive) | 99.6% (inactive) | 106% (inactive) | 99.8% (inactive) | 
2 | Cc1ccc2c(c1)C(C)Cc1c(ncnc1-n1cnc3cc(C)ccc31)N2C (configuration not stated) | 34% (inactive) | 47.4% (inactive) | 63.5% (inactive) | 27.6% (inactive) | 3.51% (active) | 10.4% (inactive) | -30% (active) | 8.39% (active) | 10.7% (inactive) | -51.2% (active) | 10.9% (inactive) | 6.54% (active) | 76.9% (inactive) | 38.5% (inactive) | 21.3% (inactive) | 25.6% (inactive) | 2.2% (active) | 16.8% (inactive) | 25.6% (inactive) | 17.7% (inactive)
3 | Nc1nc(N)c2c(n1)NC(c1ccc(Cl)cc1)CC(c1cccc(Nc3ccncc3)c1)=N2 (configuration not stated) | 54.7% (inactive) | 95.3% (inactive) | 63.9% (inactive) | 75.5% (inactive) | 23.2% (inactive) | 48.5% (inactive) | 88.6% (inactive) | 30.6% (inactive) | 41.9% (inactive) | 50.5% (inactive) | 70% (inactive) | 27% (inactive) | 57% (inactive) | 49.8% (inactive) | 49.2% (inactive) | 61.7% (inactive) | 64.5% (inactive) | 63.5% (inactive) | 52.3% (inactive) | 35.4% (inactive)
4 | CCOC(=O)c1c(-c2ccc(OC)cc2)c(C#N)c2c(C#N)c(N)nn2c1N | 62.2% (inactive) | 61.5% (inactive) | 80.9% (inactive) | 35.8% (inactive) | 9.75% (active) | 15.4% (inactive) | -6.29% (active) | 36.4% (inactive) | 45.3% (inactive) | 18.6% (inactive) | 56.1% (inactive) | 5.64% (active) | 30.8% (inactive) | 28.4% (inactive) | 59.7% (inactive) | 40.2% (inactive) | 28.2% (inactive) | 25.1% (inactive) | 49.9% (inactive) | 34.2% (inactive)
5 | COc1ccc(-c2nn3c(-c4cc(F)c(Cl)cc4Cl)nnc3s2)cc1 | 54.1% (inactive) | 80% (inactive) | 79.2% (inactive) | 30.6% (inactive) | 32.5% (inactive) | 37.6% (inactive) | 23.1% (inactive) | 51.1% (inactive) | 46.2% (inactive) | 62.9% (inactive) | 77.3% (inactive) | 16.1% (inactive) | 41.4% (inactive) | 55.2% (inactive) | 61.4% (inactive) | 60.3% (inactive) | 13.1% (inactive) | 47% (inactive) | 72.6% (inactive) | 15.5% (inactive)
6 | Cc1ccc(/C=C2\COc3ccc(O)c(O)c3C2=O)cc1 | 29.1% (inactive) | 61.5% (inactive) | 31.3% (inactive) | -1.56% (active) | 8.32% (active) | -18% (active) | -74.8% (active) | 27.4% (inactive) | -71% (active) | 30.2% (inactive) | 4.29% (active) | 13% (inactive) | -27.3% (active) | -24.8% (active) | -35.3% (active) | -37.6% (active) | 33.1% (inactive) | -63.9% (active) | 10.1% (inactive) | 3.41% (active)
7 | CN(C)CCCn1c2nc(=O)[nH]c(=O)c-2nc2cc(Cl)c(Cl)cc21 | 109% (inactive) | 105% (inactive) | 69.1% (inactive) | 117% (inactive) | 107% (inactive) | 88.3% (inactive) | -23.7% (active) | 99% (inactive) | 103% (inactive) | 4.28% (active) | 115% (inactive) | 47.9% (inactive) | 106% (inactive) | 98.6% (inactive) | 111% (inactive) | 108% (inactive) | 99.3% (inactive) | 105% (inactive) | 41.7% (inactive) | 51.1% (inactive)
8 | CCOC(=O)c1cnn(-c2ccc(S(N)(=O)=O)cc2)c1N | 95.5% (inactive) | 92% (inactive) | 99.8% (inactive) | 95.9% (inactive) | 104% (inactive) | 105% (inactive) | 96.2% (inactive) | 103% (inactive) | 95.6% (inactive) | 140% (inactive) | 132% (inactive) | 87.7% (inactive) | 104% (inactive) | 111% (inactive) | 95.9% (inactive) | 161% (inactive) | 110% (inactive) | 101% (inactive) | 96.1% (inactive) | 98.9% (inactive)
9 | COc1ccc(C(=O)c2ccc(OC)c(OC)c2OC)cc1 | 41.1% (inactive) and 40.7% (inactive) | 62.8% (inactive) and 53.2% (inactive) | 59% (inactive) | 41.7% (inactive) and 25.5% (inactive) | 20.1% (inactive) and 5.6% (active) | 59.6% (inactive) and 41.5% (inactive) | 11.2% (inactive) and 12.1% (inactive) | 47% (inactive) and 41.3% (inactive) | 74% (inactive) and 46.1% (inactive) | 3.87% (active) and -14.7% (active) | 25.9% (inactive) and 6.1% (active) | 29.3% (inactive) and 14.6% (inactive) | 51.5% (inactive) and 23.2% (inactive) | 59.2% (inactive) and 48.2% (inactive) | 9.82% (active) and 15.4% (inactive) | 49.3% (inactive) and 42.7% (inactive) | 13.2% (inactive) and -15.2% (active) | 9.19% (active) and -30.5% (active) | 48.6% (inactive) and 61% (inactive) | 24.5% (inactive) and 16.9% (inactive)
10 | S=c1nc(CS)[nH]c2ccccc12 | 89.5% (inactive) | 87.4% (inactive) | 95.6% (inactive) | 89.6% (inactive) | 100% (inactive) | 96.8% (inactive) | 95.6% (inactive) | 96.6% (inactive) | 103% (inactive) | 112% (inactive) | 108% (inactive) | 104% (inactive) | 86.6% (inactive) | 82.8% (inactive) | 109% (inactive) | 92.4% (inactive) | 94.6% (inactive) | 94.7% (inactive) | 95.9% (inactive) | 98.2% (inactive)
11 | COc1ccccc1/C=C1\COc2ccc(O)c(O)c2C1=O | 40.8% (inactive) | 76% (inactive) | 46.2% (inactive) | 17.3% (inactive) | 24.6% (inactive) | 29.6% (inactive) | -42.3% (active) | 50.6% (inactive) | 2.1% (active) | 77.9% (inactive) | 5.75% (active) | 2.89% (active) | 6.18% (active) | 17.4% (inactive) | 36.6% (inactive) | 32% (inactive) | 90.8% (inactive) | -23.5% (active) | 33.6% (inactive) | 
12 | COc1ccc(N2CCN(S(=O)(=O)c3oc(-c4ccccc4)nc3C#N)CC2)cc1 | 57.3% (inactive) | 64.5% (inactive) | 97.6% (inactive) | 106% (inactive) | 94.8% (inactive) | 101% (inactive) | 25.2% (inactive) | 99.4% (inactive) | 85.5% (inactive) | 80% (inactive) | 104% (inactive) | 15.3% (inactive) | 69.6% (inactive) | 77.2% (inactive) | 66.4% (inactive) | 102% (inactive) | 104% (inactive) | 68.2% (inactive) | 88% (inactive) | 
13 | CC(=O)N1N=C(c2ccc(Nc3nc(Nc4ccc(F)cc4)nc(Nc4ccc(F)cc4)n3)cc2)CC1c1ccccc1 (configuration not stated) | 90% (inactive) | 102% (inactive) | 92.5% (inactive) | 85.9% (inactive) | 92.3% (inactive) | 58.3% (inactive) | 89.4% (inactive) | 86.4% (inactive) | 78.5% (inactive) | 68.5% (inactive) | 116% (inactive) | 80.1% (inactive) | 76.2% (inactive) | 80.1% (inactive) | 60.6% (inactive) | 86.1% (inactive) | 132% (inactive) | 110% (inactive) | 108% (inactive) | 85% (inactive)
